The source of these data is PubChem BioAssay AID1345085 (National Center for Advancing Translational Sciences (NCATS), 2018).

Inconclusive results are not listed. A number with no mark means an inactive call. The source made the active and inactive calls. The call rests on the fitted dose curve; in most records, active means well fitted cell-killing curve with a large enough effect; inconclusive means small, poorly fitted or top-dose-only effect, or effect the other way; inactive means no such curve, though single readings can be large or run the other way. *1 amine or outer side, *2 acyl side, *3 side chain or, on linkers, in order; H or OH if unused. Where a SMILES comes first, the peptide text is derived from it. Bridges are numbered along the chain shown (N, C = ends). Roman numbers before positions name the chains, in order. [ ]: non-standard residue; d: D form. Actinocin(9to1) = Cc1c2oc3c(C)ccc(C(=O)[*:1])c3nc-2c(C(=O)[*:2])c(N)c1=O; NMeV = CN[C@H](C(=O)O)C(C)C; Sar = CNCC(=O)O
On the % scale 0 is the no-effect control and ±100 the full control effect; potency means the concentration at half of the fitted maximal effect.

For the test, the system named is Jar. Description: Confirmatory qHTS for gynecologic anti-cancer compounds from libraries of approved drugs and bioactive compounds. Further: nearly all actives have a fitted effect of over 55% in size. The settings on record: gynecologic cancer cell panel viability, ATPlite luminescence, 48 h; series mostly up to 57.6 µM; activity change, negative = viability loss: at the top concentration. The method, boiled down:
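ATPlite luminescence read-out of cell viability; IC50 from 11-point 1:3 titrations, 57.5 uM to 0.977 nM, 48 h compound exposure at 37 C, 5% CO2. Cells seeded at 1,000/well 16 h before dosing.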
As to `CCN(CC)CCCC(C)Nc1ccnc2cc(Cl)ccc12` (centres undefined), the “activity change, negative = viability loss” value was 12.7% [at 19.5 µM].

As to `CC[C@@]1(O)C(=O)OCc2c1cc1n(c2=O)Cc2cc3c(CN(C)C)c(O)ccc3nc2-1`, the Potency is 7.69 µM (active).

Regarding `Cc1nc(NC(=O)N2CCCC2C(N)=O)sc1-c1csc(C(C)(C)C)n1` (centres undefined), the Potency is 21.7 µM (active).

For the compound `CNCc1ccc(-c2[nH]c3cc(F)cc4c3c2CCNC4=O)cc1`, the “activity change, negative = viability loss” value is 25.3%.

With `Cc1ccn(-c2ccc(-c3ncco3)cc2)c(=O)c1-c1ccc2nc(N)ncc2c1`, the “activity change, negative = viability loss” value was -26.5%.

As for `Cc1csc(NC(=O)c2sc3nc4c(c(C(F)(F)F)c3c2N)CCC4)n1`, the Potency is 3.43 µM (active).

As to `COC(C)(C)CCn1nc(Nc2c(C)cccc2C)c2cnc(Nc3ccc(OCCN4CCCC4)c(F)c3)nc21`, the Potency is 27.3 µM (active).

As for `Cc1cnc(Nc2ccc(CN3CCOCC3)cc2)nc1Nc1cccc(S(=O)(=O)NC(C)(C)C)c1`, the Potency is 9.68 µM (active).

For the compound `NC(=O)Nc1cc(-c2cccc(F)c2)sc1C(=O)NC1CCCNC1` (centres undefined), the Potency was 1.22 µM (active).

Take `Cc1nc(N)nc(N)c1-c1ccc(Cl)c(Cl)c1`: the Potency is 4.85 µM (active).

With `COc1cc2c(NC3CCN(C(C)C)CC3)nc(C3CCCCC3)nc2cc1OCCCN1CCCC1`, the Potency was 10.9 µM (active).

As for `CC(C)C[C@H](NC(=O)[C@H](Cc1ccccc1)NC(=O)c1cnccn1)B(O)O`, the Potency was 0.0485 µM (active).

`Cc1ccc(C(=O)N(CCCN)C(c2nc3cc(Cl)ccc3c(=O)n2Cc2ccccc2)C(C)C)cc1` (centres undefined): the Potency was 0.0153 µM (active).

With `CC(=O)OC12COC1CC(O)C1(C)C(=O)C(O)C3=C(C)C(OC(=O)C(O)C(NC(=O)OC(C)(C)C)c4ccccc4)CC(O)(C(OC(=O)c4ccccc4)C21)C3(C)C` (centres undefined), the Potency was 0.0432 µM (active).

In the case of `C[C@@]1(C(=O)Nc2ccc(F)nc2)CCCN1c1nc(Nc2cc(C3CC3)[nH]n2)c2cccn2n1`, the Potency is 8.63 µM (active).

For `CNC1CCC(N(Cc2cccc(-c3ccncc3)c2)C(=O)c2sc3ccccc3c2Cl)CC1` (centres undefined), the Potency was 34.3 µM (active).

In the case of `CN[C@@H](C)C(=O)N[C@H]1CN(C(=O)CC(C)C)CC[C@H]2CC[C@@H](C(=O)NC(c3ccccc3)c3ccccc3)N2C1=O`, the “activity change, negative = viability loss” value was 10.5%.

Consider `Cc1c2oc3c(C)ccc(C(=O)N[C@@H]4C(=O)N[C@H](C(C)C)C(=O)N5CCC[C@H]5C(=O)N(C)CC(=O)N(C)[C@@H](C(C)C)C(=O)O[C@@H]4C)c3nc-2c(C(=O)N[C@@H]2C(=O)N[C@H](C(C)C)C(=O)N3CCC[C@H]3C(=O)N(C)CC(=O)N(C)[C@@H](C(C)C)C(=O)O[C@@H]2C)c(N)c1=O` (I: T[dV]P[Sar][NMeV] / II: T[dV]P[Sar][NMeV]; ester I:1-I:C, II:1-II:C; linker I:N-II:N via Actinocin(9to1)), for which the Potency is 1.72 µM (active).

Take `CC(C)Oc1ccc2c(=O)c(-c3ccccc3)coc2c1`: the Potency was 21.7 µM (active).

As for `CCCC(Nc1nc(-c2ccc(NC(=O)NCC)c(OC)c2)ncc1C)c1cccnc1` (centres undefined), the Potency was 0.432 µM (active).

Turning to `COc1cc2c(Nc3ccc(NC(=O)c4ccccc4)cc3)ncnc2cc1OCCCN1CCOCC1`, the Potency was 38.5 µM (active).

Consider `O=C(Nc1cccnc1)N1CCC(Cc2cccc(Oc3ccc(C(F)(F)F)cn3)c2)CC1`, for which the Potency is 9.68 µM (active).

For the compound `O=c1cc(CN2CCOCC2)occ1OCCCCCSc1ccnc2cc(C(F)(F)F)ccc12`, the Potency was 7.69 µM (active).

On to `O=c1[nH]c(=O)n([C@H]2C[C@H](O)[C@@H](CO)O2)cc1Br`, for which the “activity change, negative = viability loss” value is 3.99%.
